# The list is not random: actives were taken first. Their share in the collection is about 12%.
# TDP1 inh = TDP1 (human) enzyme inhibition. Q9NUW8. recombinant TDP1, AlphaScreen DNA substrate cleavage. Potency, µM (series often up to 130 µM), inactives show top-dose activity change, negative = inhibition, usual class: inhibitors. actives 0.28% (n = 350,000). AID 485290; also: % is scaled to controls: 0 for no effect and ±100 for the full control effect; nearly all actives have a fitted effect of over 40% in size
#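 Steps: enzyme plus compound, 15 min RT; add biotin/phosphotyrosine-FITC oligonucleotide (15 nM final), react 5 min; add donor/acceptor beads (10 ug/ml final), 10 min; read AlphaScreen. Tdp1 at 1 nM final.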
# BAZ2B block = inhibitors of human BAZ2B bromodomain | AlphaScreen BAZ2B-H3K14Ac peptide displacement | Potency, µM (doses to about 114 µM), for inactives: top-dose activity change, negative = inhibition, most hits filed as inhibitors | actives 4.4% (n = 360,000) | AID 504333; also: % is scaled to controls: 0 for no effect and ±100 for the full control effect; nearly all actives have a fitted effect of over 60% in size
#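 Complex of BAZ2B and biotin-H3K14Ac (50 nM apiece) forms over 30 min at RT, then faces library compounds up to 110 uM for another 30 min; AlphaScreen beads added, 20 min dark incubation, luminescence read.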
# JMJD2A Tudor = JMJD2A Tudor domain (human) inhibition | O75164 | AlphaScreen JMJD2A-Tudor / H3K4me3 peptide binding | Potency, µM (highest dose often 114 µM), for inactives: at the top dose activity change, negative = inhibition, usual class: inhibitors | actives 4.4% (n = 390,000); also: % is scaled to controls: 0 for no effect and ±100 for the full control effect; nearly all actives have a fitted effect of over 50% in size
# HP1b binding inh = HP1-beta chromodomain-methylated histone interaction inhibition | Potency, µM (titrated, usually from 114 µM), inactives show at the highest dose activity change, negative = inhibition, usual class: inhibitors | AlphaScreen HP1-beta / biotin-H3K9me3 peptide binding | AID 540317 | actives 0.56% (n = 390,000); also: nearly all actives have a fitted effect of over 70% in size
# Target sequence (P83916 whole entry, looked up): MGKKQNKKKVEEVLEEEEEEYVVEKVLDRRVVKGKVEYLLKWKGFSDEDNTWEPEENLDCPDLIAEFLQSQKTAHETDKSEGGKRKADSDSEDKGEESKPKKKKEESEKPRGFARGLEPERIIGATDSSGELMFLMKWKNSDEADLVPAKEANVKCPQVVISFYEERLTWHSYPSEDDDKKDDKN
#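 Compound inhibition of the preformed complex between 50 nM HP1-beta and 50 nM biotinylated H3K9me3 peptide was read by AlphaScreen. Buffer was PBS pH 7.4 with 0.01% Tween-20. Incubations ran 30 min at room temperature, with 10 ug/mL donor/acceptor beads.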
# Sfp PPTase inh = blocks B. subtilis Sfp PPTase activity; Q9F4F7; Biochemical Sfp PPTase activity, qHTS; Potency, µM, inactives show largest response in the series, negative = inhibition, most hits filed as inhibitors; actives 3.5% (n = 310,000);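 also: the enzyme is Sfp with the accession as filed and its product quenches rhodamine fluorescence; 0% = enzyme reaction without inhibitor and -100% = no enzyme wells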
#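 Compounds were incubated with enzyme (final 15 nM) for 15 min at room temperature before substrate addition started the reaction. Fluorescence at 525 nm excitation, 598 nm emission was recorded immediately and after 30 minutes.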
# G9a inh = inhibitors of human histone lysine methyltransferase G9a; actives 8.8% (n = 350,000); AID 504332; Potency, µM (doses to about 102 µM), without a hit: top-dose activity, negative = inhibition, usual class: inhibitors; G9a H3K9 monomethylation, AlphaScreen, 2 h; also: % is scaled to controls: 0 for no effect and ±100 for the full control effect; nearly all actives have a fitted effect of over 75% in size
# Target sequence (Q96KQ7 913-1193 limits assumed): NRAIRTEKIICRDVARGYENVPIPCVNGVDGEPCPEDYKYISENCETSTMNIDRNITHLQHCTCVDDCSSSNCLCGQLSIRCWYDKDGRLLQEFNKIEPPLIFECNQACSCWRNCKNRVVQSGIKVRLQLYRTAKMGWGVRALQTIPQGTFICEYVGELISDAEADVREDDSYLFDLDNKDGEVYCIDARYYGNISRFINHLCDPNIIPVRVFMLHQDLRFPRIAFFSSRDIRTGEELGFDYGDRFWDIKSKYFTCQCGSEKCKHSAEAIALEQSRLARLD
#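 Readings reflect AlphaScreen signal from monomethyl-H3K9 antibody detection. HMT at 20 nM; substrate b-H3K9 500 nM; cofactor SAM 20 uM; 2 h RT reaction; compounds tested as titrations in qHTS with 15 min preincubation.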
# * = called active by the depositor; ? = inconclusive; . = no result given; ! = not confirmed by another sample; [ ] = remark or other dose. Calls follow the shape of the dose curve; as a rule, active = well fitted curve in the direction sought with a large enough effect; inconclusive = small, poorly fitted or top-dose-only effect, or another doubt; inactive = no such curve, though single readings can be large; an effect the other way counts as inactive or inconclusive. Potency is read from the fitted curve at half-maximal effect.
SMILES,TDP1 inh,BAZ2B block,JMJD2A Tudor,HP1b binding inh,Sfp PPTase inh,G9a inh
COc1ccc(/C=C/C(=O)NC(=S)N2C[C@H]3C[C@H](C2)c2cccc(=O)n2C3)cc1OC,.,-31%,-20%,22%,-18%,35µM*
CC(C)c1ccc2oc(-c3ccc(NC(=O)c4cc5ccccc5o4)cc3)nc2c1,5%[12.3 µM],6%,9%,36%,.,4%[59 µM]
N#CN=C1SCCN1Cc1ccc(Cl)nc1,26%,.,.,.,7%,.
CC(=O)[C@H]1CC[C@H]2C3CC[C@H]4C[C@](C)(O)CC[C@]4(C)C3CC[C@]12C (stereo partly specified),4%,.,.,.,2%,.
CCCc1cc2c(n1Cc1cccc(Cl)c1)C(C)C1CN(C(=O)c3ccccc3)C(C)(C(=O)OC)C21 (stereo unspecified),-3%,.,.,.,-3%,.
CN(C)C1C(=O)C(C(N)=O)=C(O)[C@@]2(O)C(=O)C3=C(O)c4c(O)cccc4[C@@](C)(O)C3[C@H](O)C12 (stereo partly specified),.,.,.,.,56µM*,.
Cc1nn(C)c(C)c1-c1cccc2c1CCC(N(C)C)C2 (stereo unspecified),4%,.,.,.,0%,9%[59 µM]
O=C(Nc1ccc2oc(-c3cccnc3)nc2c1)c1ccc(-c2cccc(Cl)c2)o1,.,56µM*,79µM*,?,.,?
Cc1ccc([N+](=O)[O-])cc1C,17%,.,.,.,.,.
CCn1c(O)c(/C=N/NC(=O)c2ccccc2)c(=O)n(CC)c1=S,8%,?,-24%,26%,27%,.
Cc1cccc(N2C(=O)NC(=O)/C(=C\c3cc(C)n(-c4sc5c(c4C#N)CCCC5)c3C)C2=O)c1C,-8%,?,?,-20%,35µM*,16µM*
O=C(/C=C/c1ccc(F)cc1)NC(=S)N1C[C@H]2C[C@H](C1)c1cccc(=O)n1C2,.,-8%,-29%,16%,-4%,-16%
CN1CCN(S(=O)(=O)c2cccc(C(=O)N3CCN(c4ccccc4F)CC3)c2)CC1,.,7%,-17%,18%,.,2µM*
Oc1cn2c(n1)Nc1ccc(Cl)c(Cl)c1C2,.,.,.,.,6%,?
Cc1cccc(-n2c(O)c(/C=C3/C(c4ccccc4)=Nc4ccccc43)c(=O)[nH]c2=O)c1,.,40µM*,?,-10%,-16%,?
COc1cc(C2c3cc4c(cc3C(OC(C)=O)[C@H]3COC(=O)C23)OCO4)cc(OC)c1OC (stereo partly specified),7%[56.1 µM],.,.,.,?,.
CCN(CC)C(=O)c1ccc(N(Cc2ccccc2)S(C)(=O)=O)cc1,.,0%,-4%,25%,30%,.
Cc1ccsc1C(=O)C1CCCN(Cc2ccccc2O)C1 (stereo unspecified),-1%,-3%,7%[57.1 µM],48%,8%,.
O=C(Nc1ccc(OC(F)(F)F)cc1)Oc1ccccc1N1CCCCC1,1%,-1%,-1%,46%,6%,.
C[C@]12N[C@@H](Cc3ccccc31)c1ccccc12,14%[56.1 µM],.,.,.,-2%,16%[21.5 µM]
CCCCN1C(=O)/C(=C/c2ccc(N(C)C)cc2)C(=O)N(Cc2ccco2)C1=O,6%,?,?,-17%,-18%,-4%[12.7 µM]
O=C1NC(=O)N(c2ccccc2)C(=O)/C1=C\c1ccc([N+](=O)[O-])s1,4%,35µM*,22µM*,16µM*,13µM*,8.9µM*
CCCCCC[C@H]1C(=O)O[C@H](C)[C@H](NC(=O)c2cccc(NC=O)c2O)C(=O)O[C@@H](C)[C@H]1OC(=O)CC(C)C,19%[21 µM],.,.,.,12%,1%[21.5 µM]
O=C1Nc2ccccc2/C1=C/c1nc2ccccc2c(=O)n1-c1ccc(O)cc1,3%,40µM*,-26%,-22%,?,.
COc1cc(C(=O)NC(=S)N2C[C@H]3C[C@H](C2)c2cccc(=O)n2C3)cc(OC)c1OC,.,?,-9%,19%,?,25µM*
SMILES,TDP1 inh,BAZ2B block,JMJD2A Tudor,HP1b binding inh,Sfp PPTase inh,G9a inh
C=CC(=O)OCCN(C)C,9%,.,.,.,.,.
CC1(C)Cc2c(sc3c2C(=O)NC(c2cccnc2)N3)CO1 (stereo unspecified),4%,6%,-19%,29%,40µM*,?
C[C@@]12CCC(=O)C[C@@H]1CC[C@@H]1[C@@H]2CC[C@]2(C)C(=O)CC[C@@H]12,-7%[56.1 µM],.,.,.,12%,-41%[2.33 µM]
CCc1ccc(NC(=O)CN2C(=O)C3(SCC(=O)N3c3ccc(F)c(F)c3)c3ccccc32)cc1 (stereo unspecified),2%,4%[57.1 µM],-31%,16%,.,?
O=c1c(O)c(-c2ccc(O)c(O)c2)oc2cc(O)cc(O)c12,15%[56.1 µM],?,?,-8%,56µM*!,13µM*
CN(CC(=O)O)C(=O)[C@H](Cc1ccccc1)NC(=O)[C@@H](CCCN=C(N)N)NC(=O)[C@@H](N)Cc1ccc(O)cc1,6%,.,.,.,8%,.
CC(C)n1c(=O)c(C=Nc2cccc([N+](=O)[O-])c2)c(O)n(CCc2ccccc2)c1=O,5%,?,?,-7%,-4%,10µM*
CC(C)(O)C1C2OC(=O)C1[C@]1(O)CC3O[C@@]34C(=O)OC2[C@@]14C (stereo partly specified),10%[56.1 µM],.,.,.,-4%,-2%[2.33 µM]
Nc1ccc(CCN2CCN(c3cccc(C(F)(F)F)c3)CC2)cc1,9%[56.1 µM],.,?,-2%,26%,40µM*
CN1CC(C(=O)c2ccc(Cl)cc2)C(c2ccc(Cl)cc2Cl)C1 (stereo unspecified),.,-18%,-33%,-13%,?,?
c1ccc2c(N3CCNCC3)cccc2c1,10%[56.1 µM],.,-16%,51%,-9%,17µM*!
COc1cccc(-n2c(CN3CCOCC3)nc3ccc([N+](=O)[O-])cc3c2=O)c1,.,-7%,-17%,12%,?,45µM*
COc1ccc(O)c(CN2CCCC(C(=O)c3sccc3C)C2)c1 (stereo unspecified),5%,?,-28%[57.1 µM],-22%,4%,50µM*
COP(=S)(OC)Oc1nc(Cl)c(Cl)cc1Cl,21%,.,.,.,?,.
O=C(c1ccccc1)N1CCC2(CC1)OCCO2,5%,1%,-6%,21%,-4%,.
CNS(=O)(=O)c1ccc(-c2ccc(C=C3C(=O)NC(=O)NC3=O)o2)cc1,.,?,-25%,72%,35µM*,8.9µM*
CN1CCc2nc3sc(C#N)c(N)c3c(-c3cccs3)c2C1,7%,?,-28%,5%,50µM*,?
O=c1c2ccccc2nc(/C=C/c2ccc([N+](=O)[O-])o2)n1-c1ccc(O)cc1,-2%,?,-35%,18%,-14%,50µM*
O=c1c2ccccc2nc(CSc2ncnc3nc[nH]c23)n1-c1ccccc1Cl,-3%,-6%,?,15%,-18%,?
CCN1C(=O)C(=Cc2ccc(C)s2)C(=O)N(CC)C1=S,-5%,45µM*,25µM*,40µM*,?,35µM*
O=C(/C=C/c1ccccc1)NC(=S)N1C[C@H]2C[C@H](C1)c1cccc(=O)n1C2,.,-2%,-24%,9%,-15%,32µM*
COc1ccccc1CNCCc1ccc(F)cc1,.,50µM*,32µM*,?,-7%,-12%
COC(=O)C(O)(c1ccc(NC(=O)c2ccccc2)cc1)C(F)(F)F (stereo unspecified),.,-1%,2%,36%,-26%,8%
Cc1c2ccncc2c(C)c2c1[nH]c1ccccc12,50µM*,56µM*,-9%,43%,22µM*,21µM*!
